# Records with an inconclusive call do not appear. Calls of active or inactive are those of the source. Calls follow the shape of the dose curve; as a rule, active = well fitted activation curve with a large enough effect in the repeat runs; inconclusive = weak or mixed curves; inactive = flat fitted curve, though single readings scatter.
# Assay: A CellTox Green Cytotoxicity Assay to monitor cytotoxicity in HepG2 cells - 32 hour (AID 1224883); also: nearly all actives have a fitted effect of over 50% in size
# Details: CellTox Green fluorescence; series mostly up to 76.8 µM; cytotoxicity increase: at the top concentration
# Method in brief: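 Cytotoxicity was tracked as dead-cell DNA fluorescence in HepG2 cells treated with test compounds at 37 C; each time-point value comes from one kinetic series spanning 0, 8, 16, 24, 32 and 40 h.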
# % is scaled to controls: 0 for no effect and ±100 for the full control effect; potency is read from the fitted curve at half-maximal effect.
Compound,cytotoxicity increase,Potency
c1ccc(CNCc2ccccc2)cc1,4.41% (inactive),–
O=C1Nc2cc(Cl)ccc2Oc2ccccc21,-5.26% [at 35.3 µM] (inactive),–
CCN(CC)C(C)CN1c2ccccc2Sc2ccccc21 (stereo unspecified),4.16% [at 35.3 µM] (inactive),–
CC(=O)CC(=O)c1ccccc1,-0.937% (inactive),–
Cn1c(NCCN(CCO)CCCc2ccc([N+](=O)[O-])cc2)cc(=O)n(C)c1=O,-9.01% [at 35.3 µM] (inactive),–
CCN1CCC[C@H]1CNC(=O)c1c(OC)ccc(Br)c1OC,-5.33% [at 35.3 µM] (inactive),–
CN1CCC(=C2c3ccccc3C=Cc3ccccc32)CC1,–,26.8 µM (active)
CC[C@@H]1C[C@H](N(Cc2cc(C(F)(F)F)cc(C(F)(F)F)c2)C(C)=O)c2cc(C(F)(F)F)ccc2N1C(=O)OC(C)C,4.48% (inactive),–
Cn1c(N)nc2nc[nH]c2c1=O,20.4% (inactive),–
CC(C)CCCCCCOC(=O)c1ccc(C(=O)OCCCCCCC(C)C)c(C(=O)OCCCCCCC(C)C)c1,2.69% (inactive),–
CC(=O)/C=C/C1C(C)=CCCC1(C)C (stereo unspecified),-6.01% (inactive),–
SC1CCCC1,-7.72% (inactive),–
CC(C)(C)C(=O)OCOP(=O)(COCCn1cnc2c(N)ncnc21)OCOC(=O)C(C)(C)C,-6.14% [at 35.3 µM] (inactive),–
CN(C(=O)CCCOc1ccc2[nH]c(=O)ccc2c1)C1CCCCC1,-4.16% [at 35.3 µM] (inactive),–
CCCOc1ccc2nc(NC(=O)OC)[nH]c2c1,3.64% [at 35.3 µM] (inactive),–
O=C1[C@H](CC[C@H](O)c2ccc(F)cc2)[C@@H](c2ccc(O)cc2)N1c1ccc(F)cc1,3.23% [at 35.3 µM] (inactive),–
Nc1nc(N)c(-c2ccccc2)s1,-12.7% [at 35.3 µM] (inactive),–
C=CC(=O)OCCOC(=O)CCC(=O)O,-10.9% (inactive),–
O=C(CC(=O)c1ccccc1)c1ccccc1,11.1% (inactive),–
COC(=O)C(C)=O,-9.38% (inactive),–
CN(C)C/C=C(/c1ccc(Br)cc1)c1cccnc1,5.86% [at 35.3 µM] (inactive),–
